Screening results from PubChem BioAssay.
LDHA block: LDHA (human) enzyme inhibition; P00338; purified LDHA, NADH/diaphorase-resazurin fluorescence; active compounds read low; activity change, % (values are at about 110 or 230 µM); 0.15% of 480,000 active; AID 1347041; in the data active = activity change below about -30%;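 also: plate controls were DMSO wells for no effect and wells without enzyme for full effect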
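Enzyme activity of human lactate dehydrogenase 5 (2 nM; 0.06 mM NADH, 0.2 mM pyruvate, 5 min, RT) is measured via a resazurin/diaphorase fluorescence readout of residual NADH.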
D1 PAM: enhances dopamine response at the human D1 receptor. P21728. HEK293 TREx D1 cells, calcium flux, dopamine EC20 potentiation. potentiation, % at 10 µM. 0.036% of 360,000 active. AID 504651; in the data active = potentiation above about 30%; also: 0% is about no effect
TRHR agonist: agonists of human TRH receptor. P34981. 0.18% of 360,000 active. TRHR cells, calcium flux fluo-8, FDSS agonist mode. AID 493084. activation, % at 2 µM; also: 0% is about no effect
Target sequence (P34981 whole entry, looked up): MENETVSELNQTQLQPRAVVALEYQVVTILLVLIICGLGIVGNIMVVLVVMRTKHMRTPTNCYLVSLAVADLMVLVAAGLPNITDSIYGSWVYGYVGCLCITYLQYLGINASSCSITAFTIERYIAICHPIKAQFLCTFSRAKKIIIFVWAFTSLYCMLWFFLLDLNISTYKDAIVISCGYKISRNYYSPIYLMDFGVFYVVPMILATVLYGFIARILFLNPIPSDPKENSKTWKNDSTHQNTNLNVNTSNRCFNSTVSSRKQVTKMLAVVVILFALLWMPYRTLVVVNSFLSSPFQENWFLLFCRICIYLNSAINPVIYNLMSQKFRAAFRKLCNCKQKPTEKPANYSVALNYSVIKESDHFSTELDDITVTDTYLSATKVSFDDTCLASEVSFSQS
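TRHR-expressing cells, plated overnight in medium with 10% serum, were loaded with fluo-8 calcium dye at room temperature. After a 10 s baseline, library compound was pin-added and calcium release was recorded kinetically (ex 480/em 530) as agonist response.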
D1 ag: activates the human D1 dopamine receptor | P21728 | HEK293 T-REx D1 cells, calcium flux, agonist mode | activation, % at 2 µM | 1% of 360,000 active | AID 504660; also: 0% is about no effect
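Inducible HEK293 T-REx D1 cells, force-coupled to calcium signalling, were plated at 4000 cells/well with tetracycline and held overnight at 30 C. After no-wash calcium dye loading, compound-evoked calcium rise over 180 s flagged agonists.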
TRHR enhancer: TRH receptor (human) allosteric enhancement | 0.66% of 360,000 active | TRHR cells, fluo-8 calcium fluorescence, EC20 TRH enhancement | P34981 | enhancement, % at 2 µM | AID 493056; in the data active = enhancement above about 30%; also: 0% is about no effect
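Enhancer read-out: after compound pinning and an initial kinetic agonist-mode read, an EC20 of TRH (10 nM final) was injected and fluo-8 calcium signal (Ex 480/Em 530) followed at 1 s/cycle for 100 cycles in TRHR-expressing cells.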
D1 antag: blocks dopamine activation of the human D1 receptor; P21728; HEK293 TREx D1 cells, calcium flux, dopamine EC80; active compounds read low; activity change, negative = inhibition, % at 10 µM; 3.2% of 360,000 active; AID 504652; in the data active = activity change below about -30%; also: % is scaled to controls: 0 for no effect and ±100 for the full control effect
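Antagonism measured as reduced calcium response to an EC80 dopamine addition following 180 s compound pre-read; cells were inducible HEK293 Trex D1 plated overnight at 30 C, read kinetically at 1 cycle/sec.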
* hit, by the source's call; . = no result shown. A selection: hits, their analogues and other compounds. The true share with any hit is near 3.6%. Rule as the data show it, unless noted: active = activation above about 30%; inactive = the rest.

SMILES	LDHA block	D1 PAM	TRHR agonist	D1 ag	TRHR enhancer	D1 antag
CN1CCN(CCCNC(=O)c2ccc(/C=C3\Sc4ccccc4N(Cc4ccccc4F)C3=O)cc2)CC1	-1.0	-9.2	0.0	19.4	-0.2	-30.4*
CCCn1c(N2CCN(Cc3ccc(Cl)c(Cl)c3)CC2)nc2c1c(=O)[nH]c(=O)n2C	9.8	.	.	.	.	.
CCOC(=O)C1CCN(c2nc3ccccc3nc2C(C#N)C(=O)NCCc2ccccc2)CC1 (stereo unspecified)	.	-1.4	3.4	0.4	-9.2	-30.5*
Cc1ccc(C(=O)/C=C/c2cc(Br)c(O)c(Br)c2)cc1	19.4	.	.	.	.	.
O=C(CSc1ncnc2nc[nH]c12)Nc1ccc(Oc2ccccc2)cc1	0.4	.	.	.	.	.
CC(=O)c1ccc(NC(=O)Nc2ccc([N+](=O)[O-])cc2)cc1	-3.4	-2.8	2.3	20.7	-1.3	-36.4*
CC(=O)c1c[nH]c(C(=O)NC(C)c2ccccc2Cl)c1 (stereo unspecified)	-0.4	.	.	.	.	.
Cc1ccc(S(=O)(=O)N(Cc2ccccc2)c2ccccc2C(=O)NCc2cccnc2)cc1	-6.0	-6.2	-1.0	2.9	1.6	-38.3*
O=C(CN1CCCCCCC1)N/N=C/c1ccc([N+](=O)[O-])o1	-0.4	-3.3	0.4	-1.0	-0.9	0.0
O=C(CSc1nnnn1C1CC1)c1c[nH]c2ccccc12	-8.2	.	.	.	.	.
CN(c1ccc(F)cc1)S(=O)(=O)c1ccc2[nH]cc(C(=O)O)c(=O)c2c1	-30.1*	-0.1	0.2	3.4	-5.1	7.7
CCC(C)c1ccc(NC(=O)Nc2cccnc2)cc1 (stereo unspecified)	2.1	-2.4	-0.1	8.2	4.6	-30.3*
COc1ccc(-c2noc(CSc3nnc(-c4ccc(Cl)cc4)n3C)n2)cc1OC	-2.4	-3.4	-0.6	-0.9	-0.3	-31.0*
COc1ccc(C(=O)c2c(N)c(C#N)c3n2CCCC3)cc1	2.0	.	.	.	.	.
COc1cccc(CNC(=O)c2cc(C)nc3ccccc23)c1	-1.1	-6.0	-0.6	2.7	9.6	-39.2*
COc1ccc(NC(=O)CC2C(=O)N(C)C(=S)N2CCc2ccccc2)cc1 (stereo unspecified)	-4.0	-8.2	1.5	5.3	-1.2	-41.2*
COc1ccccc1OCC(=O)Nc1ccc(S(=O)(=O)N(C)c2ccccc2)cc1	-9.1	-1.4	0.1	12.2	-5.1	-40.8*
COc1ccccc1-n1nnnc1SCC(=O)NC1CC1	-0.9	3.9	0.7	1.5	-0.2	1.9
Cc1onc(-c2ccccc2)c1C(=O)OCC(=O)Nc1ccc(C#N)cc1	-2.5	-2.4	0.0	9.5	-7.5	-31.5*
CCOC(=O)c1cnc(-n2nc(C)cc2C)nc1NC1CCCC1	2.2	-1.8	-1.0	47.5*	5.9	4.6
CCc1cccc(C)c1NS(=O)(=O)c1ccc(-n2cccn2)cc1	-6.3	-1.4	-0.6	22.2	2.9	-47.1*
Brc1ccc(NC2=Nc3ccccc3CC2)cc1	-6.6	-5.6	2.9	1.9	-1.1	-30.0*
Cc1ccc(NC(=O)COc2cccc(-n3cnnn3)c2)cc1[N+](=O)[O-]	-7.4	-4.5	-1.6	23.0	9.7	-45.5*
Cc1ccc(S(=O)(=O)c2nnn3c2nc(NCc2cccs2)c2sccc23)cc1C	2.5	-7.8	0.7	2.3	-14.0	-59.0*
CCc1ccc(/C=N/n2c(COc3ccccc3)n[nH]c2=S)cc1	-1.3	-4.3	-0.8	60.7*	-21.1	-4.8
SMILES	LDHA block	D1 PAM	TRHR agonist	D1 ag	TRHR enhancer	D1 antag
O=C(NC1CCCCC1C(F)(F)F)c1ccc2ncsc2c1 (stereo unspecified)	-5.6	.	.	.	.	.
COc1ccc(-n2nc(C(=O)Nc3cccc(C)n3)c3c4ccccc4n(C)c3c2=O)cc1Cl	-4.2	0.8	0.2	0.9	6.6	-8.2
Nc1ncc(Br)cc1S(=O)(=O)Nc1cc(C(F)(F)F)cc(C(F)(F)F)c1	-8.6	-6.1	3.6	19.2	-6.6	-34.0*
CCCCNc1nc2c(S(=O)(=O)c3ccc(C)c(C)c3)nnn2c2ccsc12	0.3	-8.4	0.7	1.0	-21.1	-77.3*
Cc1ccc(NC(=O)CC(C)(C(=O)O)c2ccccc2)c(F)c1 (stereo unspecified)	2.0	.	.	.	.	.
Cc1ccc(NC(=O)Nc2cc(S(=O)(=O)N3CCOCC3)ccc2NCC2CCCO2)cc1 (stereo unspecified)	-2.9	.	.	.	.	.
